Here are results for 9 compounds from PubChem BioAssay (Tox21).

Several values for one entry are separate records, joined by “and”; a condition that tells them apart may be missing. Identical values can stand only once. Results filed as inconclusive are left out. A structure can be active in one record and inactive in another. Activity calls are given as the source filed them. Unless noted, calls come from the whole dose curve; as a rule, active = well fitted curve in the direction sought with a large enough effect in the repeat runs; inconclusive = weak or mixed curves; inactive = no such curve, though single readings can be large; an effect the other way counts as inactive or inconclusive.

Experiment [1] is described as follows: qHTS assay to identify small molecule agonists of the estrogen receptor alpha (ER-alpha) signaling pathway in the presence of an antagonist - cell viability counter screen (AID 1259386).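 Note: cells exposed to compounds for 22 h at 37 °C before the viability read; nearly all actives have a fitted effect of over 30% in size.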 Note: potency is the fitted concentration of half-maximal effect. In short, it runs like this: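 ICI-182,780 at 10.0nM final accompanies the compound titration (15 concentrations, 22hr, 37C) on VM7Luc4E2 cells. The CellTiter-Fluor fluorescence readout runs in the same wells as the luciferase assay.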
(qHTS replaces the single test concentration by a dilution series.)

Experiment [2] has as its target Progesterone receptor (Homo sapiens) (UniProt P06401). Briefly: qHTS assay to identify small molecule antagonists of the progesterone receptor (PR) signaling pathway (AID 1346795; active = well fitted inhibition curve with a large enough effect in the signal ratio in the repeat runs, not every such curve was filed as active; the % refers to the signal ratio; note: potency is the fitted concentration of half-maximal effect). In short, it runs like this: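 Inhibition of R5020-induced (1 nM final) beta-lactamase reporter signal in PR-UAS-bla HEK293T cells was scored by FRET fluorescence after overnight (16 hr) compound treatment.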

Experiment [3] in a line: qHTS assay to identify small molecule antagonists of the progesterone receptor (PR) signaling pathway - cell viability counter screen (AID 1346798). Note: nearly all actives have a fitted effect of over 50% in size. Note: potency is the fitted concentration of half-maximal effect. In short, it runs like this:
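ATP content as viability readout: CellTiter-Glo luminescence, 30 min room temperature, in PR-UAS-bla HEK293T cells after 16 hr compound/R5020 treatment at 37C and 5% CO2.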

A short description of experiment [4]: qHTS assay to identify small molecule antagonists of the TGF-beta/Smad signaling pathway - cell viability counter screen (AID 1346824). Note: nearly all actives have a fitted effect of over 50% in size. Note: potency is the fitted concentration of half-maximal effect. In short, it runs like this:
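SBE-bla HEK 293T cells, incubated overnight, then compound plus 0.25 ng/mL TGF-beta1 (stock added) for 5 hr at 37 C. Viability was read in the same wells by CellTiter-Glo luminescence after 30 min at room temperature.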

Experiment [5] can be described thus: qHTS assay to identify small molecule agonists of the TGF-beta/Smad signaling pathway - cell viability counter screen (AID 1346829). Note: nearly all actives have a fitted effect of over 45% in size. Note: potency is the fitted concentration of half-maximal effect. In short, it runs like this: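 Compound-treated SBE-bla HEK 293T cells (5 hr, 37 C) were assessed for viability with CellTiter-Glo in parallel with the reporter read.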
Experiment [6] is described as follows: qHTS assay to identify small molecule agonists of the TGF-beta/Smad signaling pathway (AID 1346859; active = well fitted activation curve with a large enough effect in the signal ratio in the repeat runs, not every such curve was filed as active; the % refers to the signal ratio; note: series mostly up to about 77 µM). In short, it runs like this: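 Stable Smad binding element-beta-lactamase HEK 293T cells; 5 hr compound exposure at 37 C under 5% CO2; 2 hr room-temperature substrate step; fluorescence excited at 405 nm, collected at 460 nm and 530 nm.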
Experiment [7] deals with Thyrotropin-releasing hormone receptor (Homo sapiens) (UniProt P34981). Briefly: qHTS assay to identify small molecule antagonists of the thyrotropin-releasing hormone receptor (TRHR) signaling pathway (AID 1346877; active = well fitted inhibition curve with a large enough effect in the repeat runs, not every such curve was filed as active; note: series mostly up to about 51 µM). In short, it runs like this: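 Screening used HEK293 cells engineered with TRHR, with a brief 5 min room-temperature compound exposure preceding addition of TRH to 1 nM. The read-out was kinetic calcium-dye fluorescence, concentration-response from 15 doses in triplicate.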
Thyrotropin-releasing hormone receptor (Homo sapiens), sequence (P34981 whole entry, looked up): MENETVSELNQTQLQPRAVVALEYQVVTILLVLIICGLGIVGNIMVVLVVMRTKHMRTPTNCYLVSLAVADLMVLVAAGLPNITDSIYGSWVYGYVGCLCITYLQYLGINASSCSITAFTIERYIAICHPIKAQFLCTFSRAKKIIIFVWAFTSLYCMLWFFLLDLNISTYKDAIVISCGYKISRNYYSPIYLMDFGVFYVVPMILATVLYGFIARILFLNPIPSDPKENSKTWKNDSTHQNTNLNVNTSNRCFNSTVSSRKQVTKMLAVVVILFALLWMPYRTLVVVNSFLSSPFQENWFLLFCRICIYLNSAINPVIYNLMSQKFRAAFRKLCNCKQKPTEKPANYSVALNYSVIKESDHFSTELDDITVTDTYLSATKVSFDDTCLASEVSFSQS

The target is the same in experiment [8]. Briefly: qHTS assay to identify small molecule agonists of the thyrotropin-releasing hormone receptor (TRHR) signaling pathway (AID 1346891; calls by dose curve;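 note: HEK293 cells expressing TRHR with calcium dye readout; series mostly up to about 58 µM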). In short, it runs like this: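 In 1536-format, 1500 TRHR-Hek293 cells per well grew 18 h, took up calcium dye for 2 h at 37 °C, received compound, and were read kinetically; 15-point titrations, triplicates.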
The nature of experiment [9]: Human pregnane X receptor (PXR) small molecule agonists, qHTS cell viability counter screen (AID 1346977). Note: nearly all actives have a fitted effect of over 50% in size. Note: potency is the fitted concentration of half-maximal effect. Put shortly: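 Readout is CellTiter-Fluor fluorescence from PXR-Luc HepG2 cells. Plated cells rested 5hr, then were treated with compounds for 24hr at 37C and 5% CO2, with reagent present during the last hour.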
The nature of experiment [10]: Caspase-3/7 induction in HepG2 cells by small molecules, qHTS assay (AID 1346978). Note: nearly all actives have a fitted effect of over 15% in size. Note: potency is the fitted concentration of half-maximal effect. In short, it runs like this: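 Wild-type HepG2 cells, 2,000/well, settled 5 hr at 37 C and 5% CO2, then compound-treated for 17 hr; caspase-3/7 activity read by luminescent Caspase-Glo 3/7 after 30 min at room temperature.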
Experiment [11] is described as follows: Caspase-3/7 induction in CHO-K1 cells by small molecules, qHTS cell viability counter screen (AID 1346979). Note: nearly all actives have a fitted effect of over 35% in size. Note: potency is the fitted concentration of half-maximal effect. In short, it runs like this: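 To flag cytotoxic compounds, treated CHO-K1 wild-type cells were given CellTiter-Fluor at 16hr and read fluorescently after 1hr at 37C; the caspase-3/7 luminescence was measured in these same wells.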
A short description of experiment [12]: Caspase-3/7 induction in CHO-K1 cells by small molecules, qHTS assay (AID 1346980). Note: nearly all actives have a fitted effect of over 15% in size. Note: potency is the fitted concentration of half-maximal effect. Put shortly: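 Wild-type CHO-K1 cells exposed to compounds for 17hr at 37 C, 5% CO2. Caspase-3/7 activity then measured by Caspase-Glo 3/7 luminescence after 30min at room temperature.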
The nature of experiment [13]: Caspase-3/7 induction in HepG2 cells by small molecules, qHTS cell viability counter screen (AID 1346981). Note: nearly all actives have a fitted effect of over 30% in size. Note: potency is the fitted concentration of half-maximal effect. Put shortly:
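Multiplexed with the caspase-3/7 assay: HepG2 cells, 16 hr compound treatment, CellTiter-Fluor viability detection by fluorescence.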

In experiment [14] the target is Nuclear receptor subfamily 1 group I member 2 (Homo sapiens) (UniProt O75469). Briefly: Human pregnane X receptor (PXR) small molecule agonists, qHTS assay (AID 1346982). Note: nearly all actives have a fitted effect of over 35% in size. Note: potency is the fitted concentration of half-maximal effect. Put shortly:
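We seeded PXR-Luc HepG2 cells in assay medium containing 5% charcoal-stripped FBS, added compounds 5 hr later, incubated 24 hr, and read luminescence with ONE-Glo reagent.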

Experiment [15] has as its target Acetylcholinesterase (Homo sapiens) (UniProt P22303). Briefly: Acetylcholinesterase (AChE) small molecule antagonists: colormetric cell-based qHTS assay (AID 1347395; calls by dose curve; note: nearly all actives have a fitted effect of over 30% in size). Put shortly:
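Neuroblastoma line SH-SY5Y supplied the enzyme; cells were preincubated with compound for 30 min at 37 C and 5% CO2. Acetylthiocholine with DTNB was then added for 90 min at 37 C, and thiocholine was measured by colour.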

A short description of experiment [16]: qHTS assay to identify small molecule agonists of the progesterone receptor (PR) signaling pathway - cell viability counter screen (AID 1346799; calls by dose curve; note: nearly all actives have a fitted effect of over 45% in size; note: potency is the fitted concentration of half-maximal effect). Put shortly:
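Cytotoxicity in PR-bla HEK293T cells: 16 h compound, 37C; CellTiter-Glo added post-FRET read; luminescence after 30 min RT.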

In experiment [17] the target is Progesterone receptor (Homo sapiens) (UniProt P06401). Briefly: qHTS assay to identify small molecule agonists of the progesterone receptor (PR) signaling pathway (AID 1346784; calls by dose curve; note: nearly all actives have a fitted effect of over 30% in size). Put shortly:
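Using charcoal-stripped serum (2%) to limit endogenous steroids, PR-UAS-bla HEK 293T cells received compounds for 16 hr at 37C after 6 hr plating; beta-lactamase FRET fluorescence was recorded following 2 hr substrate loading at room temperature.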

In experiment [18] the target is Nuclear receptor subfamily 1 group I member 2 (Rattus norvegicus) (UniProt Q9R1A7). Briefly: Rat pregnane X receptor (rPXR) activation by small molecules, qHTS assay (AID 1346983). Note: nearly all actives have a fitted effect of over 20% in size. Particulars: rPXR luciferase reporter cells, One-Glo luminescence, 24 h; stronger effect = higher value. Put shortly: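 Cell-based rPXR activation assay: rPXR cells, 2,000 per well, rested 5hr at 37 C, then exposed to compounds in DMSO for 24 hr at 37 C. Luciferase activity read by One-Glo luminescence after 30 min at room temperature.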
Nuclear receptor subfamily 1 group I member 2 (Rattus norvegicus), sequence (Q9R1A7 whole entry, looked up): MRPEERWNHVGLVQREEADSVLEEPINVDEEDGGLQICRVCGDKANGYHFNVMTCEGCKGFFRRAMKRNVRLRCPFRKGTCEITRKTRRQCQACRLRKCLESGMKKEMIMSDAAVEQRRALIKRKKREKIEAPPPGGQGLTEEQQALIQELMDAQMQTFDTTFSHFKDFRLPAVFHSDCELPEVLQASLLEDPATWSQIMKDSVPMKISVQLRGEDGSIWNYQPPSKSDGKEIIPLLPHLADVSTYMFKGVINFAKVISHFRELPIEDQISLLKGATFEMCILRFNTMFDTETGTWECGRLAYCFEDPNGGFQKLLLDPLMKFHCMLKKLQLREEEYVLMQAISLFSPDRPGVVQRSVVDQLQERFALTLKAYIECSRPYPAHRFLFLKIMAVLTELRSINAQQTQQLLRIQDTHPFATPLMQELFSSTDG

Experiment [19] deals with Nuclear receptor subfamily 1 group I member 2 (Homo sapiens) (UniProt O75469). Briefly: CYP3A4 induction through human pregnane X receptor (PXR) by small molecules, qHTS assay (AID 1346984). Note: nearly all actives have a fitted effect of over 40% in size. In short, it runs like this: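 qHTS, concentration-response format: HepG2 DPX-2 line, PXR/CYP3A4-luc. Exposure 24 h, 37C. Substrate Luciferin-IPA 3uM final, 3 h. Detection One-Glo, 30 min RT.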
Nuclear receptor subfamily 1 group I member 2 (Homo sapiens), sequence (O75469 whole entry, looked up): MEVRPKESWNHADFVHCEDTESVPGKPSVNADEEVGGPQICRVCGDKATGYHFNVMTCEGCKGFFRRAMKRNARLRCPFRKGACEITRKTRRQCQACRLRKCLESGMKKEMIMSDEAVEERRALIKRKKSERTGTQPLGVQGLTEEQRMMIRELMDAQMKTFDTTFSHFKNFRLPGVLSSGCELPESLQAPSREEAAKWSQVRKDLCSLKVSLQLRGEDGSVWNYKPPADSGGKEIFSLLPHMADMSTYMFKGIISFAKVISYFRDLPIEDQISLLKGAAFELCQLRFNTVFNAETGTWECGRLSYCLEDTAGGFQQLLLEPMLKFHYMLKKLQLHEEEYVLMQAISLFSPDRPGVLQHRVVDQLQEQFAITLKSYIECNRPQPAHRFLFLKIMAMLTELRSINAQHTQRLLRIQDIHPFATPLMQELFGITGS

Experiment [20] has the same target. Briefly: Human pregnane X receptor (PXR) activation by small molecules, qHTS assay (AID 1346985). Note: nearly all actives have a fitted effect of over 40% in size. Put shortly: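 DPX-2 cells (HepG2 co-transfected with a PXR response element and a CYP3A4-promoter luciferase construct) were seeded at 2,000 per well, rested 5 hr at 37C, then exposed to DMSO-dissolved compounds for 24 hr. Activation was read as luciferase luminescence.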
% is set by controls: 0 for no effect and ±100 for the full control effect.

Progesterone receptor (Homo sapiens), sequence (P06401 whole entry, looked up): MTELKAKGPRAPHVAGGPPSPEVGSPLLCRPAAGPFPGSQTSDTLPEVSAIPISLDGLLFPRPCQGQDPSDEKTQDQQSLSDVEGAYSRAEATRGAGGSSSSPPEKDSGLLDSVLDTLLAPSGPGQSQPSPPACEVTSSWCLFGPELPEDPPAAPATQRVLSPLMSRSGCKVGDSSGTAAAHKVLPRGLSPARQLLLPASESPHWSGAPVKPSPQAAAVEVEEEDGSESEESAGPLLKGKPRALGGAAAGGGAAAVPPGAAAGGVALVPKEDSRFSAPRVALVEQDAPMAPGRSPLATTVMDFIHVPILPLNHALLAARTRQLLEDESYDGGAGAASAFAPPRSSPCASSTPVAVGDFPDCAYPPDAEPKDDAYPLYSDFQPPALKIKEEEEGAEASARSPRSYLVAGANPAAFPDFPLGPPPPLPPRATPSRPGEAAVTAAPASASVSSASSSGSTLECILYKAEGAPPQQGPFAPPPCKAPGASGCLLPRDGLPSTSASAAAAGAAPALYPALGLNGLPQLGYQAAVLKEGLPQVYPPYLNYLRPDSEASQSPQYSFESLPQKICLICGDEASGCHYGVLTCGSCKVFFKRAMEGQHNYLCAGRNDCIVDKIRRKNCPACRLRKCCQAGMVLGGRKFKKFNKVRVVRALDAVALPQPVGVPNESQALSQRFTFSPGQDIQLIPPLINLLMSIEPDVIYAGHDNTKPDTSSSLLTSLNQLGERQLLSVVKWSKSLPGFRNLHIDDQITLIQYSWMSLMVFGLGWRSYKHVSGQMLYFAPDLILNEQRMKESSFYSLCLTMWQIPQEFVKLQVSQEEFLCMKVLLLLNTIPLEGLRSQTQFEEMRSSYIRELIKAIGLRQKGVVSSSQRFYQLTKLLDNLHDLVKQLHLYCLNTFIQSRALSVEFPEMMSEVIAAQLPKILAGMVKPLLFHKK
Acetylcholinesterase (Homo sapiens), sequence (P22303 whole entry, looked up): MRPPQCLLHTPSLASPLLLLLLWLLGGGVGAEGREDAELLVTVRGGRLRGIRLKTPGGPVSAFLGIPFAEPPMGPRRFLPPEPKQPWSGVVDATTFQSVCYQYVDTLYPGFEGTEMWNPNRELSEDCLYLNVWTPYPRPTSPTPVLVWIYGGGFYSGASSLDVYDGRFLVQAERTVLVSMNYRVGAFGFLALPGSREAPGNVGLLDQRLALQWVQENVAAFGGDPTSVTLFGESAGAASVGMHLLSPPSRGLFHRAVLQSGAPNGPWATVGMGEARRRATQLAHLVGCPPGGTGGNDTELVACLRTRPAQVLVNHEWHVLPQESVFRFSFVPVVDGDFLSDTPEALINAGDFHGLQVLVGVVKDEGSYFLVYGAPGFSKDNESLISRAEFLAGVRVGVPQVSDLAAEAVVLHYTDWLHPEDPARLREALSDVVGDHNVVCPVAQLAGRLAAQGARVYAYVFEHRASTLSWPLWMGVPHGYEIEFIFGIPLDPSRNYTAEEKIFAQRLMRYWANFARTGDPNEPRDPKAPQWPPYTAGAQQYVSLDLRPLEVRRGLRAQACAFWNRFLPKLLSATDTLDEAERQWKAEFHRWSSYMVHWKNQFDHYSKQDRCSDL

With `CCC(=O)O[C@@H]1C=C2CCC3C(CCC4(C)C3CC[C@@H]4OC(=O)CC)C2CC1` (stereo partly specified), the Potency result in experiment [1], in [2], in experiment [3], in experiment [4], in experiment [5] and in [7] was “inactive” each time. Also, the Potency result in experiment [9], in [10], in experiment [11], in experiment [12], in experiment [13] and in experiment [14] was “inactive” each time. The Potency result in experiment [15] was “inactive”. The compound was classed as inactive in experiment [6] and in experiment [8].
`C=CCOC(=O)C(C)(C)OC(=O)c1cc(-n2c(=O)cc(C(F)(F)F)n(C)c2=O)ccc1Cl`: the Potency entry in experiment [1], in experiment [3], in experiment [16], in experiment [4], in experiment [5] and in experiment [7] was “inactive” throughout. The Potency result in experiment [9], in experiment [10], in experiment [12], in experiment [13] and in [15] was “inactive” each time. Besides, the call in [6] and in experiment [8] was inactive. In [14], the Potency was 4.24 µM (active).
In the case of `COc1cc(CC(C)N)c(OC)cc1Br` (stereo unspecified), the Potency result in experiment [1], in experiment [17], in experiment [16], in [4], in experiment [5] and in [7] was “inactive” in each case. Besides, the Potency entry in experiment [10], in experiment [11], in experiment [12], in experiment [13] and in [15] was “inactive” throughout. Moreover, the call in experiment [6] and in experiment [8] was inactive.
For `[Cl-].[Cl-].[Hg+2]`, the Potency in experiment [1] is 54.2 µM (active) and 27.3 µM (active); in experiment [3] it was 4.83 µM (active) and 2.43 µM (active); in [16], 5.42 µM (active) and 2.17 µM (active); in experiment [4], 24.4 µM (active) and 54.9 µM (active); in [5], 54.7 µM (active) and 54.9 µM (active); in experiment [9], 7.08 µM (active) and 6.11 µM (active). Further, the Potency is 483 nM (active) and 2.43 µM (active) in experiment [11]; 27.2 µM (active) and 54.5 µM (active) in [13]. The compound was classed as inactive in experiment [6]. Further, the Potency result in experiment [10] and in experiment [12] was “inactive” in each case. Besides, in experiment [18], the max activation was -4.43% (inactive).
As to `CCC(C)(C)c1ccc(O)c(C(C)(C)CC)c1`, the Potency entry in experiment [1], in experiment [4], in experiment [7], in [13] and in experiment [15] was “inactive” throughout. Also, the Potency in experiment [3] is 60.4 µM (active) and 30.6 µM (active); in experiment [16], 24.3 µM (active); in [9], 30.6 µM (active); in experiment [10], 21.7 µM (active); in [11] it was 48 µM (active) and 27.3 µM (active); in experiment [12] it was “inactive and 17.2 µM (active)”. In addition, the Potency in experiment [14] was 27 µM (active) and inactive. The outcome in experiment [6] and in experiment [8] was inactive.
`CC(Oc1cc(Cl)c(Cl)cc1Cl)C(=O)O` (stereo unspecified): the Potency entry in [1], in [2], in [3], in [4], in experiment [5] and in experiment [7] was “inactive” in each case. Further, the Potency result in [9], in experiment [10], in experiment [11], in experiment [12], in experiment [13] and in experiment [15] was “inactive” throughout. Further, the Potency in experiment [16] is 48.7 µM (active). The call in experiment [6] and in experiment [8] was inactive.
On to `CCCCCl`, for which the Potency result in experiment [1], in experiment [17], in experiment [16], in experiment [5], in [7] and in [9] was “inactive” throughout. Moreover, the Potency result in experiment [10], in [11], in [12], in experiment [13], in [14] and in [20] was “inactive” in each case. In addition, the Potency result in [15] was “inactive”. The call in experiment [8] and in experiment [19] was inactive. The max activation in experiment [18] is -0.159% (inactive).
For the compound `CCCN(CCC)C(=O)Cc1c(-c2ccc(Cl)cc2)nc2ccc(Cl)cn12`, the Potency result in experiment [17], in [3], in [16], in [4], in experiment [5] and in experiment [7] was “inactive” in each case. In addition, the Potency result in experiment [9], in [10], in experiment [12] and in [15] was “inactive” each time. The figures for the Potency in experiment [2] and in [11] were 10.6 µM (active) and 33.5 µM (active), respectively. The compound was called inactive in experiment [6] and in [8].
As for `COc1cc(C[C@@H](C)N)c(OC)cc1Br`, the Potency entry in [1], in experiment [17], in [4], in experiment [5], in [7] and in [10] was “inactive” throughout. Further, the Potency result in experiment [11], in [12], in experiment [13], in experiment [14] and in experiment [15] was “inactive” in each case. For the same compound, the compound was classed as inactive in experiment [6] and in experiment [8].
